Laboratory results reported in PubChem BioAssay AID1159580 (chemical genetic matrix, 2015).
In all, about 5,500 compounds went through this assay and about 2,000 (36%) were called active. Roughly 18% stayed inconclusive and do not appear here. Some of the results follow. Values without a mark were called inactive. No stated cut-off is given here; in the data, active means normalized growth mostly below about 0.91 (no sharp cut-off); inconclusive means no clear call, values can overlap the other calls; inactive means mostly above about 0.92.

Experiment: chemical genetic growth profiling, strain panel (AID 1159580);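 further: tested at 20 µM; growth read once vehicle control cultures reached saturation at 30 °C; 1 = growth at the plate median or of vehicle wells; lower values mean less growth of the strain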
Conditions: growth OD

Q: Which normalized growth (S. cerevisiae deletion strains, locus YJR066W, strain TOR1, hits give low values) does the source give for `CC(=O)N(O)CCCCCNC(=O)CCC(=O)N(O)CCCCCNC(=O)CCC(=O)N(O)CCCCCN` here?
A: 0.95

Q: And the normalized growth (S. cerevisiae deletion strains, locus YJR075W, strain HOC1, hits give low values)?
A: 1.01

Q: What about the normalized growth (S. cerevisiae deletion strains, locus YKL009W, strain mrt4, hits give low values) of the same compound?
A: 1.01

Q: What about the normalized growth (S. cerevisiae deletion strains, locus YKL068W, hits give low values) of the same compound?
A: 1.05

Q: And the normalized growth (S. cerevisiae deletion strains, locus YKL085W, strain MDH1 (second series), hits give low values)?
A: 1.02

Q: What about the normalized growth (S. cerevisiae deletion strains, locus YKL085W, strain MDH1, hits give low values) of the same compound?
A: 1.02

Q: What about the normalized growth (S. cerevisiae deletion strains, locus YKL160W, strain elf1, hits give low values) of the same compound?
A: 0.998

Q: What about the normalized growth (S. cerevisiae deletion strains, locus YKL190W, strain CNB1, hits give low values) of the same compound?
A: 1.01

Q: And the normalized growth (S. cerevisiae deletion strains, locus YKR001C, strain vps1, hits give low values)?
A: 0.966

Q: What about the normalized growth (S. cerevisiae deletion strains, locus YKR026C, strain gcn3, hits give low values) of the same compound?
A: 1.03

Q: What about the normalized growth (S. cerevisiae deletion strains, locus YKR091W, strain srl3, hits give low values) of the same compound?
A: 1.01

Q: And the normalized growth (S. cerevisiae deletion strains, locus YLL001W, strain dnm1, hits give low values)?
A: 0.991

Q: And the normalized growth (S. cerevisiae deletion strains, locus YLL026W, hits give low values)?
A: 0.997

Q: And the normalized growth (S. cerevisiae deletion strains, locus YLL041C, strain sdh2, hits give low values)?
A: 1

Q: And the normalized growth (S. cerevisiae deletion strains, locus YLR027C, strain aat2, hits give low values)?
A: 1

Q: And the normalized growth (S. cerevisiae deletion strains, locus YLR039C, strain RIC1, hits give low values)?
A: 0.997

Q: And the normalized growth (S. cerevisiae deletion strains, locus YLR058C, strain SHM2, hits give low values)?
A: 1.01

Q: What about the normalized growth (S. cerevisiae deletion strains, locus YLR102C, strain apc9, hits give low values) of the same compound?
A: 1.03

Q: What about the normalized growth (S. cerevisiae deletion strains, locus YLR113W, strain HOG1, hits give low values) of the same compound?
A: 1.14

Q: And the normalized growth (S. cerevisiae deletion strains, locus YLR221C, strain rsa3, hits give low values)?
A: 1.04

Q: What about the normalized growth (S. cerevisiae deletion strains, locus YLR258W, strain gsy2, hits give low values) of the same compound?
A: 1.02

Q: And the normalized growth (S. cerevisiae deletion strains, locus YLR262C, strain YPT6 (second series), hits give low values)?
A: 0.995

Q: What about the normalized growth (S. cerevisiae deletion strains, locus YLR262C, strain YPT6, hits give low values) of the same compound?
A: 1.08

Q: And the normalized growth (S. cerevisiae deletion strains, locus YLR268W, strain sec22, hits give low values)?
A: 0.981

Q: And the normalized growth (S. cerevisiae deletion strains, locus YLR320W, strain mms22, hits give low values)?
A: 1.07

Q: What about the normalized growth (S. cerevisiae deletion strains, locus YLR330W, strain CHS5, hits give low values) of the same compound?
A: 1.01

Q: What about the normalized growth (S. cerevisiae deletion strains, locus YLR342W, strain FKS1 (second series), hits give low values) of the same compound?
A: 0.854

Q: And the normalized growth (S. cerevisiae deletion strains, locus YLR342W, strain FKS1, hits give low values)?
A: 0.958

Q: And the normalized growth (S. cerevisiae deletion strains, locus YLR357W, strain rsc2, hits give low values)?
A: 0.882

Q: And the normalized growth (S. cerevisiae deletion strains, locus YLR370C, strain arc18, hits give low values)?
A: 1

Q: What about the normalized growth (S. cerevisiae deletion strains, locus YLR371W, strain rom2, hits give low values) of the same compound?
A: 1.02

Q: What about the normalized growth (S. cerevisiae deletion strains, locus YLR384C, strain iki3, hits give low values) of the same compound?
A: 0.991

Q: What about the normalized growth (S. cerevisiae deletion strains, locus YLR418C, strain cdc73, hits give low values) of the same compound?
A: 0.864

Q: And the normalized growth (S. cerevisiae deletion strains, locus YML016C, strain PPZ1, hits give low values)?
A: 1.01

Q: And the normalized growth (S. cerevisiae deletion strains, locus YML032C, strain rad52, hits give low values)?
A: 1.06

Q: What about the normalized growth (S. cerevisiae deletion strains, locus YML120C, strain ndi1, hits give low values) of the same compound?
A: 0.993

Q: What about the normalized growth (S. cerevisiae deletion strains, locus YML124C, strain tub3, hits give low values) of the same compound?
A: 1.03

Q: And the normalized growth (S. cerevisiae deletion strains, locus YMR058W, strain fet3, hits give low values)?
A: 1.02

Q: And the normalized growth (S. cerevisiae deletion strains, locus YMR078C, strain ctf18, hits give low values)?
A: 1.04

Q: And the normalized growth (S. cerevisiae deletion strains, locus YMR125W, strain sto1, hits give low values)?
A: 1.06

Q: And the normalized growth (S. cerevisiae deletion strains, locus YMR129W, hits give low values)?
A: 1.01

Q: What about the normalized growth (S. cerevisiae deletion strains, locus YMR205C, strain PFK2, hits give low values) of the same compound?
A: 1.03

Q: And the normalized growth (S. cerevisiae deletion strains, locus YMR223W, strain ubp8, hits give low values)?
A: 0.998

Q: And the normalized growth (S. cerevisiae deletion strains, locus YMR231W, strain pep5, hits give low values)?
A: 0.983

Q: What about the normalized growth (S. cerevisiae deletion strains, locus YMR307W, strain GAS1, hits give low values) of the same compound?
A: 0.809

Q: And the normalized growth (S. cerevisiae deletion strains, locus YNL067W, strain RPL9B, hits give low values)?
A: 0.999

Q: What about the normalized growth (S. cerevisiae deletion strains, locus YNL071W, strain lat1, hits give low values) of the same compound?
A: 1.04

Q: What about the normalized growth (S. cerevisiae deletion strains, locus YNL128W, strain TEP1, hits give low values) of the same compound?
A: 1.01

Q: What about the normalized growth (S. cerevisiae deletion strains, locus YNL153C, strain GIM3, hits give low values) of the same compound?
A: 0.99

Q: And the normalized growth (S. cerevisiae deletion strains, locus YNL183C, strain NPR1, hits give low values)?
A: 0.995

Q: What about the normalized growth (S. cerevisiae deletion strains, locus YNL209W, strain ssb2, hits give low values) of the same compound?
A: 0.917 (active)

Q: What about the normalized growth (S. cerevisiae deletion strains, locus YNL233W, strain BNI4, hits give low values) of the same compound?
A: 0.987

Q: And the normalized growth (S. cerevisiae deletion strains, locus YNL248C, strain rpa49, hits give low values)?
A: 1.08

Q: What about the normalized growth (S. cerevisiae deletion strains, locus YNL250W, strain rad50, hits give low values) of the same compound?
A: 1.08

Q: What about the normalized growth (S. cerevisiae deletion strains, locus YNL271C, strain bni1, hits give low values) of the same compound?
A: 0.978

Q: And the normalized growth (S. cerevisiae deletion strains, locus YNL298W, strain CLA4, hits give low values)?
A: 1

Q: And the normalized growth (S. cerevisiae deletion strains, locus YNL307C, strain MCK1, hits give low values)?
A: 1.03

Q: What about the normalized growth (S. cerevisiae deletion strains, locus YNL322C, strain KRE1 (second series), hits give low values) of the same compound?
A: 1.01

Q: What about the normalized growth (S. cerevisiae deletion strains, locus YNR049C, strain mso1, hits give low values) of the same compound?
A: 1.01

Q: And the normalized growth (S. cerevisiae deletion strains, locus YNR052C, strain pop2, hits give low values)?
A: 1.01

Q: What about the normalized growth (S. cerevisiae deletion strains, locus YOL012C, strain htz1) of the same compound?
A: 1.51

Q: What about the normalized growth (S. cerevisiae deletion strains, locus YOL147C, strain pex11, hits give low values) of the same compound?
A: 1.02

Q: And the normalized growth (S. cerevisiae deletion strains, locus YOR001W, strain rrp6, hits give low values)?
A: 0.96

Q: What about the normalized growth (S. cerevisiae deletion strains, locus YOR061W, strain CKA2, hits give low values) of the same compound?
A: 0.996

Q: What about the normalized growth (S. cerevisiae deletion strains, locus YOR069W, strain VPS5, hits give low values) of the same compound?
A: 1.01

Q: And the normalized growth (S. cerevisiae deletion strains, locus YOR070C, strain gyp1, hits give low values)?
A: 1.01

Q: What about the normalized growth (S. cerevisiae deletion strains, locus YOR080W, strain dia2, hits give low values) of the same compound?
A: 0.996

Q: And the normalized growth (S. cerevisiae deletion strains, locus YOR083W, strain WHI5, hits give low values)?
A: 0.958

Q: And the normalized growth (S. cerevisiae deletion strains, locus YOR106W, strain vam3, hits give low values)?
A: 0.844 (active)

Q: What about the normalized growth (S. cerevisiae deletion strains, locus YOR136W, strain idh2, hits give low values) of the same compound?
A: 1.03

Q: And the normalized growth (S. cerevisiae deletion strains, locus YOR144C, strain elg1, hits give low values)?
A: 1.02

Q: And the normalized growth (S. cerevisiae deletion strains, locus YOR184W, strain ser1, hits give low values)?
A: 0.999

Q: What about the normalized growth (S. cerevisiae deletion strains, locus YOR231W, strain MKK1, hits give low values) of the same compound?
A: 1.04

Q: And the normalized growth (S. cerevisiae deletion strains, locus YOR265W, strain rbl2, hits give low values)?
A: 1

Q: And the normalized growth (S. cerevisiae deletion strains, locus YOR270C, strain vph1, hits give low values)?
A: 0.964

Q: And the normalized growth (S. cerevisiae deletion strains, locus YOR290C, strain snf2, hits give low values)?
A: 1.02

Q: And the normalized growth (S. cerevisiae deletion strains, locus YOR316C, strain cot1, hits give low values)?
A: 1.04

Q: And the normalized growth (S. cerevisiae deletion strains, locus YPL051W, strain arl3, hits give low values)?
A: 1.07

Q: What about the normalized growth (S. cerevisiae deletion strains, locus YPL078C, strain atp4, hits give low values) of the same compound?
A: 0.985

Q: And the normalized growth (S. cerevisiae deletion strains, locus YPL106C, strain sse1, hits give low values)?
A: 0.953

Q: What about the normalized growth (S. cerevisiae deletion strains, locus YPL240C, strain hsp82, hits give low values) of the same compound?
A: 1.01

Q: What about the normalized growth (S. cerevisiae deletion strains, locus YPL256C, strain CLN2, hits give low values) of the same compound?
A: 1.09

Q: And the normalized growth (S. cerevisiae deletion strains, locus YPR119W, strain clb2, hits give low values)?
A: 1.04

Q: And the normalized growth (S. cerevisiae deletion strains, locus YPR141C, strain kar3, hits give low values)?
A: 1.05

Q: And the normalized growth (S. cerevisiae deletion strains, locus YPR163C, strain tif3, hits give low values)?
A: 1.03

Q: What about the normalized growth (S. cerevisiae deletion strains, locus YPR167C, strain met16, hits give low values) of the same compound?
A: 1.04

Q: What about the normalized growth (S. cerevisiae deletion strains, strain wtn01, hits give low values) of the same compound?
A: 0.998

Q: What about the normalized growth (S. cerevisiae strains, strain wild type, hits give low values) of the same compound?
A: 1.01
